Measurements as given in PubChem BioAssay AID540317 (National Center for Advancing Translational Sciences (NCATS), 2011).
Among all 390,000 compounds or so, about 2,200 (0.56%) were called active. Roughly 3% stayed inconclusive and do not appear here. Calls follow the shape of the dose curve; as a rule, active = well fitted inhibition curve with a large enough effect; inconclusive = small, poorly fitted or top-dose-only effect; inactive = no such curve, though single readings can be large or run the other way. The entries come from a sample that favours actives as a whole.

Molecular target: Chromobox protein homolog 1 (Homo sapiens) (UniProt P83916)
Assay: HTS for Inhibitors of HP1-beta Chromodomain Interactions with Methylated Histone Tails; also: nearly all actives have a fitted effect of over 70% in size
Details: AlphaScreen HP1-beta / biotin-H3K9me3 peptide binding; series mostly up to 114 µM
How it was run: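 HP1-beta protein (50 nM final) preincubated 30 min at room temperature with biotinylated H3(1-18)K9me3 peptide (50 nM) in PBS pH 7.4, 0.01% Tween-20, then compound added for 30 min. AlphaScreen streptavidin donor/nickel chelate acceptor beads (10 ug/mL final), 30 min dark, luminescence read.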
Potency is read from the fitted curve at half-maximal effect.

Chromobox protein homolog 1 (Homo sapiens), sequence (P83916 whole entry, looked up): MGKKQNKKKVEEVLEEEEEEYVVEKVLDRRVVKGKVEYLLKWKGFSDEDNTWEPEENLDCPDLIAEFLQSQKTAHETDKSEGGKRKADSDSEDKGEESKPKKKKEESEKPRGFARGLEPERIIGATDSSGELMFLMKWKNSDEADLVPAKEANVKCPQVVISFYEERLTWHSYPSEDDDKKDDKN

Potency, inactive:
CCOC(=O)C1Nc2ccc(C(F)(F)F)cc2C2C=CCC12 (centres undefined)
COCCNc1ncnc2c1c(-c1ccccc1)cn2-c1ccc(C)c(Cl)c1
Oc1ccc(Br)cc1C1C=C(c2ccc3c(c2)OCO3)NC(c2ccc(Cl)cc2)N1 (centres undefined)
O=C1C2C(c3ccccc3)CC=CC2C(c2ccoc2)N1Cc1ccccc1 (centres undefined)
O=C1C[C@@H](c2ccc3ccccc3c2)N1S(=O)(=O)c1ccccc1[N+](=O)[O-]
COc1cc(C2c3c(oc4ccccc4c3=O)C(=O)N2c2nc(C)c(C)s2)ccc1O (centres undefined)
COc1cc(Cl)cc(C2NC(=O)NC(C)=C2C(=O)NCc2ccccc2)c1O (centres undefined)
CN(Cc1ccccc1)C(=O)c1cn(C)c2ccc(S(=O)(=O)N(C)C3CCCCC3)cc2c1=O
Cc1cc(C)c(/C=C/c2onc(C)c2S(=O)(=O)N2CCC(C(=O)Nc3ccc(Cl)cc3C)CC2)c(C)c1
O=C(CN1CCN(c2cccc(Cl)c2)CC1)Nc1ccc(S(=O)(=O)N2CCOCC2)cc1
O=C(CCc1cn(Cc2ccc(F)cc2)c2ccccc12)NC1CCCCC1
COC(=O)c1ccccc1NS(=O)(=O)c1ccc2c(c1)CCCN2C(C)=O
CCOc1ccc(C2C(C(=O)Nc3ccc(Cl)cc3)=C(C)Nc3nc(C(F)(F)F)nn32)cc1 (centres undefined)
COc1cccc(C(=O)CC(=O)C(=O)Nc2ccc([N+](=O)[O-])cc2C)c1
Cc1ccc(Cl)cc1N(C)C(=O)Cn1nc(Cc2cccnc2)c2ccccc2c1=O
CC(=O)Nc1ccc(S(=O)(=O)N2N=NC3C2C2CC4C3(CN(C(=O)OC(C)(C)C)S4(=O)=O)O2)cc1 (centres undefined)
CCN(Cc1ccccc1)S(=O)(=O)c1ccc2c(c1)CCCN2C(C)=O
Cc1ccccc1CSc1nc(-c2ccccc2)nc2c1Cc1c(CO)cnc(C)c1O2
CCOc1ccc(Nc2nc(Cc3nnc(SCC(=O)NC4CCCC4)n3C)cs2)cc1
CC(C)c1ccc(NS(=O)(=O)c2ccc3[nH]cc(C(=O)NC4CCCC4)c(=O)c3c2)cc1

Potency, active:
COc1cc(/C=N/Nc2ccc(C)cc2)cc(Br)c1O 79.4 µM
c1ccc(CSc2nnc(-c3ccco3)c(-c3ccco3)n2)cc1 39.8 µM
COc1ccc2c(c1)c(=Cc1ccc(N(C)C)cc1)c1cc(-c3ccccc3)[n+](C)n12 39.8 µM
CSc1nnc(SCc2nc3sc(C(=O)O)c(C)c3c(=O)[nH]2)s1 50.1 µM
